These results are taken from the supplement of paper PMC8728848.

Only a selection was taken, and the strongest signals are over-represented in it overall.

Common to all, as to test: glycan array binding signal (z-score within array); higher = stronger binding
What all share (conditions): glycan notation: IUPAC condensed, linker removed

The target of assay [1] is GlcNAc(a1-3)Gal(b1-4)GlcNAc. Put shortly:
(§1)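 The binding signal is a Z-score computed within each array. Data were drawn from 3228 arrays in the Consortium for Functional Glycomics database, restricted to those with a known protein sequence. Scores were averaged over arrays of the same protein sequence at different concentrations or buffers, and over linkers, and negative values can be taken as non-binding.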

In assay [2] the target is GlcNAc(a1-4)Gal(b1-4)GlcNAc(b1-3)Gal(b1-4)[Fuc(a1-3)]GlcNAc(b1-3)Gal(b1-4)[Fuc(a1-3)]GlcNAc. Put shortly: as §1
Assay [3] deals with GlcNAc(b1-2)Man(a1-3)[GlcNAc(b1-4)][GlcNAc(b1-2)Man(a1-6)]Man(b1-4)GlcNAc(b1-4)[Fuc(a1-6)]GlcNAc. In outline:
as §1

For assay [4], the target named is GlcNAc(b1-2)[GlcNAc(b1-4)]Man(a1-3)[GlcNAc(b1-4)][GlcNAc(b1-2)Man(a1-6)]Man(b1-4)GlcNAc(b1-4)GlcNAc. Put shortly: as §1
Assay [5] concerns the target Man(a1-2)Man(a1-2)Man(a1-6)[Man(a1-3)]Man. Put shortly:
as §1

The target in another assay is Man(a1-3)[Man(a1-6)]Man. In outline:
as §1

The target of assay [6] is Man(a1-3)[Man(a1-6)]Man(a1-6)[Man(a1-3)]Man(b1-4)GlcNAc(b1-4)GlcNAc. Put shortly: as §1
The next assay addresses Neu5Ac(a2-3)Gal. Put shortly:
as §1

The target in assay [7] is Neu5Ac(a2-3)Gal(b1-3)GalNAc. In outline: as §1
The target in assay [8] is Neu5Ac(a2-3)Gal(b1-3)GalNAc(b1-4)[Neu5Ac(a2-3)]Gal(b1-4)Glc. Put shortly: as §1
The target of assay [9] is Neu5Ac(a2-3)Gal(b1-3)GlcNAc(b1-3)GalNAc. In outline:
as §1

For assay [10], the target named is Neu5Ac(a2-3)Gal(b1-3)GlcNAc(b1-6)GalNAc. In outline: as §1
The target of a further assay is Neu5Ac(a2-3)Gal(b1-4)Glc. In outline: as §1
For assay [11], the target named is Neu5Ac(a2-3)Gal(b1-4)GlcNAc(b1-6)[Gal(b1-3)]GalNAc. In outline:
as §1

Assay [12] concerns the target Neu5Ac(a2-3)Gal(b1-4)GlcNAc(b1-6)[Neu5Ac(a2-3)Gal(b1-3)]GalNAc. In outline:
as §1

Assay [13] has as its target Neu5Ac(a2-3)Gal(b1-4)[Fuc(a1-3)]GlcNAc(b1-3)GalNAc. Put shortly: as §1
Assay [14] has as its target Neu5Ac(a2-6)GalNAc(b1-4)GlcNAc. In outline: as §1
The target in assay [15] is Neu5Ac(a2-8)Neu5Ac(a2-3)Gal(b1-4)GlcNAc. Put shortly:
as §1

The target of assay [16] is Neu5Ac(b2-6)Gal(b1-4)GlcNAc. Put shortly:
as §1

The target of a further assay is Neu5Ac(b2-6)GalNAc. Put shortly:
as §1

B1: Thrombomodulin (Mus musculus) (protein)
chain: ALAKLQPTGSQCVEHECFALFQGPATFLDASQACQRLQGHLMTVRSSVAADVISLLLSQSSMDLGPWIGLQLPQGCDDPVHLGPLRGFQWVTGDNHTSYSRWARPNDQTAPLCGPLCVTVSTATEAAPGEPAWEEKPCETETQGFLCEFYFTASC
As for B1, the “glycan array binding signal (z-score)” value in assay [1] was -0.129; in assay [2], 0.047; in assay [3] it was -0.052; in assay [4] it was 1.03; in assay [5] it was -0.278; in the assay with Man(a1-3)[Man(a1-6)]Man, 0.154. The “glycan array binding signal (z-score)” value is -0.262 in assay [6]; -0.273 in the assay with Neu5Ac(a2-3)Gal; 1.07 in [7]; -0.4 in [8]; -0.354 in assay [9]; 0.614 in [10]. In addition, the “glycan array binding signal (z-score)” value in the assay with Neu5Ac(a2-3)Gal(b1-4)Glc was 2.91; in assay [11], -0.321; in assay [12], -0.43; in assay [13], 0.695; in [14] it was -0.193; in assay [15] it was -0.54. The “glycan array binding signal (z-score)” value in assay [16] was -0.139; in the assay with Neu5Ac(b2-6)GalNAc, -0.216.
